Bioassay records deposited in PubChem by National Center for Advancing Translational Sciences (NCATS).
Anesthetic bind: qHTS Assay for Identification of Novel General Anesthetics; apoferritin/1-aminoanthracene competitive binding, fluorescence; Potency, µM (series often up to 77.5 µM), without a hit: at the highest dose activity change, negative = displacement, hits mostly inhibitors; hit rate 0.074% among 350,000; Ferritin light chain (Equus caballus), P02791; note: potency is the fitted concentration of half-maximal effect; % is set by controls: 0 for no effect and ±100 for the full control effect; nearly all actives have a fitted effect of over 20% in size
Target sequence (P02791 2-175 limits assumed): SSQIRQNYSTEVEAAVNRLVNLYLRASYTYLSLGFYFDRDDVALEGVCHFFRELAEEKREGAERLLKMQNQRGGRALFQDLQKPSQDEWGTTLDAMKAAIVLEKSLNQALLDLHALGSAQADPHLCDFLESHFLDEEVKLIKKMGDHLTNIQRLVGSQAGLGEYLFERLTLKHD
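10 uM apoferritin + 50% sat. 1-AMA, PBS; cpd 10 min RT; Ex380/Em535 endpoint; normalized to free probe vs complex; 4-param Hill fit; propofol titration as pos. ctrl.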
KCNH2 WT inh: qHTS for Inhibitors of KCHN2 3.1: Wildtype qHTS; U2OS, BacMam KCNH2, thallium flux FluxOr; active compounds read low; activity change, % at 1.84 µM; hit rate 0.37% among 340,000; AID 720551, 2013;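 active = maximum activity change below -70%; inconclusive = maximum activity change between -70% and -50%; inactive = maximum activity change above -50%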; note: % is set by controls: 0 for no effect and ±100 for the full control effect
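U2OS cells transduced with wild-type KCNH2 virus are loaded with FluxOr dye for 45 min, and thallium flux is measured in kinetic reads before and after stimulation buffer. Rate constants are normalized to DMSO controls.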
S-ASM inh: Inhibitors of Secretory Acid Sphingomyelinase (S-ASM): qHTS. Sphingomyelin phosphodiesterase (Homo sapiens), P17405. placental ASM, HMU-PC fluorogenic substrate, 60 min. Potency, µM (doses to about 57.5 µM), inactives show top-dose activity change, negative = inhibition, usual class: inhibitors. hit rate 0.006% among 340,000; note: potency is the fitted concentration of half-maximal effect
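Human placenta-derived ASM enzyme was preincubated with compound for 10 minutes at room temperature, then given fluorogenic substrate HMU-PC0 (9 uM final) for 60 minutes at 37 °C; a pH 10 stop preceded fluorescence reading at Ex 386/Em 447 nm.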
KCNH2 3.1 inh: qHTS for Inhibitors of KCHN2 3.1: Mutant qHTS | U2OS KCNH2 3.1, thallium flux FluxOr; active compounds read low | activity change, % (tested at about 1.8 µM) | hit rate 0.95% among 340,000 | AID 720553, 2013;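 active = maximum activity change below -70%; inconclusive = maximum activity change from -70% to -50%; inactive = maximum activity change above -50%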;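 note: thallium influx rate constant from kinetic fluorescence after stimulation buffer; % is set by controls: 0 for no effect and ±100 for the full control effect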
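Kinetic fluorescence (2 min after stimulation buffer) measures Tl+ influx through KCNH2 3.1 expressed by viral transduction in U2OS cells; the rate constant is normalized against DMSO controls serving as positive and negative references.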
mIDH1 inhibitor: qHTS for Inhibitors of mutant isocitrate dehydrogenase 1 (IDH1): qHTS; hit rate 0.093% among 390,000; Potency, µM (doses to about 76.6 µM), for the others: top-dose activity change, negative = inhibition, usual class: inhibitors; AID 602179, 2012; IDH1-R132H enzyme, NADPH consumption, diaphorase/resazurin fluorescence; note: potency is the fitted concentration of half-maximal effect; % is set by controls: 0 for no effect and ±100 for the full control effect; nearly all actives have a fitted effect of over 65% in size
Target sequence (O75874 whole entry R132H, stated change not applied): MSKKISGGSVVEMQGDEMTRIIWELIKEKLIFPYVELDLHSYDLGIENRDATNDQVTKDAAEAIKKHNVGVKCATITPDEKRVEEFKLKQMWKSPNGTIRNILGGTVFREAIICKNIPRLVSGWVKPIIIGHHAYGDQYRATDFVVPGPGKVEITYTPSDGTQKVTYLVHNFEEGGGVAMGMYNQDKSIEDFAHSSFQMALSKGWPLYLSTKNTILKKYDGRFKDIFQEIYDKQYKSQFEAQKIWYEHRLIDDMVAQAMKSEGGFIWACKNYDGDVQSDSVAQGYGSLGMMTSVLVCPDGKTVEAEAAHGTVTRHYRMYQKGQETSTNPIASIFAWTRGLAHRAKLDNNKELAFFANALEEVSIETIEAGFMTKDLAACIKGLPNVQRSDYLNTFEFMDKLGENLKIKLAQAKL
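IDH1-R132H (0.5 ug/mL) preincubated 30 min with compound, then NADPH (0.016 mM) and alpha-KG (2 mM) added; 80 min at RT, pH 7.5. Remaining NADPH coupled via diaphorase/resazurin to fluorescence (540/590 nm); concentration-response curves normalized to no-enzyme control.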
* hit, by the source's call; i = inactive; u = inconclusive; x = no result given; [ ] = dose if it differs, or a comment. Most compounds without a hit are left out; they make up all but 1.2% or so of the library. Unless noted, calls come from the whole dose curve; as a rule, active = well fitted inhibition curve with a large enough effect; inconclusive = small, poorly fitted or top-dose-only effect; inactive = no such curve, though single readings can be large or run the other way.

SMILES | Anesthetic bind | KCNH2 WT inh | S-ASM inh | KCNH2 3.1 inh | mIDH1 inhibitor
Cc1cc2oc(=O)cc(CN3CCN(C/C=C/c4ccccc4)CC3)c2cc1O | -0.9% | x | x | x | x
CCC(C)(C)n1nnnc1C(c1ccc2ncccc2c1)N1CCN(c2nc3ccccc3s2)CC1 (centres undefined) | -8.3% | -0.1 | -12.1% | -89.9* | 1.3%
COC(=O)C/C=C\[C@@H](C)[C@@H](/C=N\O[C@@H]1O[C@H](COC(C)=O)[C@H](OC(C)=O)[C@H](OC(C)=O)[C@H]1OC(C)=O)OC | -2.7%[15.3 µM] | x | x | x | x
O=C(Nc1ccc(Br)cc1)C1CCN(S(=O)(=O)c2cccc3nsnc23)CC1 | -11.1% | x | x | x | -3.2%
O=C(CN1CCN(c2ccc(F)cc2)CC1)NCc1ccc(Cl)cc1 | -8.2% | 25.8 | 2.0% | -77.0* | 3.7%
COC(=O)c1cccc2c1-c1ccccc1/C2=N/O | -19.2% | -6.0 | -13.8% | 13.4 | 1.0%
O=C(O)c1ccc2c3c(cccc13)C(=O)N(c1ccccc1)C2=O | -7.7% | -0.7 | 3.0% | -103.7* | -1.3%
COc1ccc(C(=O)C2CCCN(Cc3cc(Cl)ccc3O)C2)c(OC)c1 (centres undefined) | -3.7% | 17.5 | -1.1% | -74.2* | -4.8%
Cc1cccc(NC(=O)C(NS(=O)(=O)c2cccc3nsnc23)c2ccccc2)c1C (centres undefined) | u | x | x | x | 9.5%
COc1ccc(N2C(=O)CN=C2Nc2nc(C)cc(C)n2)cc1OC | -1.3% | -2.2 | -0.3% | -148.5* | -0.9%
CCCCN(C)CCCNC(=O)c1cn(CC)c2ccc(S(=O)(=O)N3CCc4ccccc4C3)cc2c1=O | -7.9% | u | -0.8% | -91.4* | -0.4%
CC(=O)c1cccc(NC(=O)c2c(-c3ccccc3)c(-c3ccccc3)nn(C)c2=O)c1 | u | x | x | x | 0.0%
CCc1ccccc1N1C(=O)N(C)c2ccccc2S1(=O)=O | -6.2% | x | x | x | 14.5%
CC(=O)NC1C(=O)N(CCN2CCOCC2)c2ccc(C)cc21 (centres undefined) | -9.2% | 0.6 | -1.4% | -10.3 | u
Cc1noc(/C=C/c2cccs2)c1S(=O)(=O)N1CCC(C(=O)NCc2ccccc2Cl)CC1 | 3.6% | x | x | x | -8.4%
Cc1ccc([N+](=O)[O-])cc1NC(=O)CCCOc1ccccc1 | -18.4% | 3.4 | 1.0% | -109.6* | 3.5%
COc1ccc(C(=O)C2CCCN(Cc3cc(C)c(O)c(C)c3)C2)c(OC)c1 (centres undefined) | -15.1% | 8.7 | 0.2% | 0.8 | 6.1%
O=C(CN1C2=NCCCN2c2ccccc21)c1ccc(Br)s1 | -17.5% | 14.9 | -4.0% | -85.6* | 2.0%
COc1cc(OC)c2c(-c3cccc(/C=C/c4ccc(F)cc4)c3)cc(=O)oc2c1 | -3.2%[110 µM] | -152.8* | -7.0% | -19.2 | -0.2%[38.3 µM]
OC(CNCc1ccco1)Cn1c2ccc(Br)cc2c2cc(Br)ccc21 (centres undefined) | -8.7% | -97.9* | u | -100.2* | 1.2%
CNC(=O)[C@]1(C(F)(F)F)C[C@H](CCC2CCCCC2)CCCO1 | -22.8% | x | x | x | x
COc1ccc(C(=O)Nc2ccc(N3CCN(Cc4ccccc4)CC3)cc2)cc1 | -4.1% | 12.0 | 7.5% | -85.0* | -2.5%
CCc1ccc(OC(=O)c2sc3ncn(Cc4cccc(F)c4)c(=O)c3c2C)cc1 | -7.9% | x | x | x | 17.2%
CC(C)(C)c1ccc(CN2C3=NCCCN3c3ccccc32)cc1 | 1.3% | 11.0 | -0.5% | -79.7* | 1.1%
COc1ccc(CCNCC(O)COc2ccc(Cl)cc2)cc1OC (centres undefined) | -10.2% | 37.0 | 3.6% | u | -8.7%
SMILES | Anesthetic bind | KCNH2 WT inh | S-ASM inh | KCNH2 3.1 inh | mIDH1 inhibitor
CCCCCCN(C(=O)CCCCCN1C(=O)NC(c2ccccc2-c2ccccc2)C(C(=O)OCc2ccccc2)=C1C)C(C(=O)NCCCC)c1ccc(OCC(=O)OC)c(C(=O)OC)c1 (centres undefined) | -8.2% | x | x | x | x
CC(=O)[C@]1(O)CCC2C3CCC4=CC(=O)CC[C@@]4(C)C3CC[C@]21C (some centres undefined) | -6.3% | x | x | x | x
Cc1ccc(Nc2nc(N)nc(CN3CCN(c4ccccc4F)CC3)n2)cc1 | -14.6% | 25.2 | 1.0% | -86.3* | 1.9%
CCOc1ccc(CN2CCN(C/C=C/c3ccc(OC)cc3)CC2CCO)cc1 (centres undefined) | -8.5% | -15.3 | 1.3% | -88.3* | 3.4%
Cc1cc(N/N=C/c2ccc(O)cc2O)nc(-c2ccccc2O)n1 | -12.7% | 1.7 | x | 3.2 | 39.8µM*
Oc1ccccc1CN1CCC(C(O)(c2ccccc2)c2ccccc2)CC1 | -5.9% | 2.8 | 6.3% | -86.0* | -7.3%
Cc1nnc(N2CCN(C(=O)Nc3cc(F)ccc3F)CC2)c2nn(-c3ccc(Cl)cc3)c(C)c12 | 3.0% | x | x | x | x
C=CCn1cc(CN2CCC(C(=O)Nc3cccc(-c4cccc(Cl)c4)c3)CC2)c(C)n1 | -11.4% | -99.3* | -12.7% | -93.0* | -8.0%
O=c1oc(-c2ccc(C(F)(F)F)cc2)nn1Cc1cc(Cl)ccc1O | -20.8% | x | x | x | x
Cc1ccc(-c2nnn(CC(=O)N(c3ccccc3F)C(C(=O)NC3CCCC3)c3ccco3)n2)o1 (centres undefined) | -7.4% | -24.3 | -1.1% | 0.1 | -2.2%
Nc1ccccc1Nc1c(F)c(F)nc(F)c1Cl | 3.8% | 2.1 | 4.1% | -72.5* | -1.1%
CC(C)C[C@H]1CNC(=S)N1CC1CCN(CCCC2CCCCC2)CC1 | x | 4.6 | -1.5% | -71.7* | 6.6%
Cc1cccc(NC(=O)NNC(=O)c2cc3occc3[nH]2)c1C | -9.6% | -13.5 | 2.1% | -449.3* | 0.7%
Cc1ccc([N+](=O)[O-])cc1NC(=O)CCc1ccccc1 | u | 1.2 | -0.9% | 2.5 | 13.2%
N#Cc1nc(-c2ccccc2Cl)oc1NCC1CCCO1 (centres undefined) | -4.0% | -14.0 | 3.0% | -72.4* | 8.6%
COc1cc2c(cc1OC)C(C)N(CCc1ccc(Cl)cc1)CC2 (centres undefined) | x | -12.0 | 9.0% | -84.4* | -7.7%
CCOc1ccc(N(CC(=O)N/N=C/c2ccccn2)S(=O)(=O)c2ccc(Cl)cc2)cc1 | -21.5% | -4.4 | -1.1% | -81.1* | 3.6%
CC(=O)NS(=O)(=O)c1ccc(NC(=O)c2ccc(NC(=O)c3cccs3)cc2)cc1 | x | -227.9* | -0.2% | -163.3* | 3.4%
CCn1ncc(C(=O)Nc2ccc(F)cc2)c1C | x | 3.3 | 1.3% | 2.7 | 26.6%
CCOC(=O)N1CCN(C(=O)c2cnc(Nc3ccccc3OC)c3ccccc23)CC1 | -3.1% | 1.7 | 29.5% | -193.2* | 4.3%
